From PubChem BioAssay (NCI)
About 83,000 compounds went through this panel and 20% of them were active in at least one assay; those are over-represented in the sample as a whole.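 Method: cells in 96-well plates; compound added at one concentration; 48 h incubation; percent growth measured; values under 10 scored active.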 Calls of active or inactive are those of the source.

tested on: MCF7 breast; test: NCI-60 one-dose screen, 48 h (100 = growth as untreated, 0 = no growth, -100 = all killed); details: 10 µM unless noted

Row | SMILES | growth
1 | COc1ccc(-c2c(N)n[nH]c2-c2cc3c(c(OC)c2OC)OCO3)cc1 | 101% (inactive)
2 | COc1cc(-c2nn(-c3cccc(NC(=O)c4cccc(C(F)(F)F)c4)c3)cc2-c2ccncc2)ccc1Cl | 3.58% (active)
3 | Clc1ccc(-c2nc3ccccc3s2)cc1Cl | 67.8% (inactive)
4 | Fc1ccc(CNCCNc2ncnc3c2cnn3-c2ccccc2)cc1 | 96.5% (inactive)
5 | COc1ccc(-n2c(=O)sc3c(Cl)nc(C)nc32)c(OC)c1 | 97.6% (inactive)
6 | O=C(O)c1nc(-c2ccccc2)oc1N1CCOCC1 | 98.3% (inactive)
7 | Cn1c(=O)c2[nH]c(C3CC=CCC3)nc2n(C)c1=O (stereo not given) | 102% (inactive)
8 | COc1ccc(C2C=C(c3ccc(N)cc3)N=C3SC=CN32)cc1OC (stereo not given) | 98.6% (inactive)
9 | O=S(=O)(NCCNc1nccc(-c2c(-c3ccc(O)cc3)nc3sccn23)n1)c1cccc2ccccc12 | 96.8% (inactive)
10 | O=S(=O)(NCCNc1nccc(-c2c(-c3ccc(F)cc3)nc3sccn23)n1)c1ccc(F)cc1 | 30.9% (inactive)
11 | COc1ccc(/C=C2\CN(Cc3cn(CCNc4ccnc5cc(Cl)ccc45)nn3)C/C(=C\c3ccc(OC)c(OC)c3)C2=O)cc1OC | 28% (inactive)
12 | Cc1ccc(S(=O)(=O)c2nc(-c3ccccc3)oc2S(C)(=O)=O)cc1 | 3.86% (active)
13 | COc1ccc(C2=Nn3c(nnc3-n3nc(C)cc3C)SC2)cc1 | 16.9% (inactive)
14 | O=C(O)/C=C/C(=O)c1ccc(Cl)cc1 | 102% (inactive)
15 | Cc1ccc(S(=O)(=O)NCCNc2nccc(-c3c(-c4ccc(O)cc4)nc4sccn34)n2)cc1 | 93.7% (inactive)
16 | Cc1cc(N)n(S(=O)(=O)c2oc(-c3ccccc3)nc2C#N)n1 | 64% (inactive)
17 | COc1ccc(-c2cc3c(OC)c(OC)c(OC)cc3oc2=O)cc1 | 26.2% (inactive)
18 | COc1ccc(OC)c(C2OC(c3ccc4ccccc4c3O)=NN2C(C)=O)c1 (stereo not given) | 37.3% (inactive)

Row | SMILES | growth
19 | Cc1ccc(NS(=O)(=O)c2cc(C)ccc2C)cc1 | 24.3% (inactive)
20 | COc1cc(-c2nn(-c3cccc(NC(=O)c4ccccc4)c3)cc2-c2ccncc2)ccc1Cl | 4.67% (active)
21 | O=C(Nc1cccc(-n2cc(-c3ccncc3)c(-c3ccc(Cl)c(O)c3)n2)c1)Nc1ccc(Cl)c(Cl)c1 | 5.74% (active)
22 | O=S(=O)(NCCNc1nccc(-c2c(-c3cccc(O)c3)nc3sccn23)n1)c1ccc(F)cc1 | 38.2% (inactive)
23 | O=C(Nc1ccc2c(c1)OCCO2)C(=O)c1c[nH]c2ccccc12 | 18.4% (inactive)
24 | CCCCCCCC/C=C/CCCCCCCC1=NC(C)(C)CN1C(C)(C)CO | -44.3% (active)
25 | COc1ccc(-n2c(=S)sc3c(Cl)nc(C)nc32)c(OC)c1 | 13.8% (inactive)
26 | NC(=O)CCCN1C/C(=C\c2ccccc2)C(=O)c2ccccc21 | 96.7% (inactive)
27 | COc1ccc(Nc2nn3c(C)cc(C)nc3c2C(=O)Nc2ccc(C)cc2)c(OC)c1 | 101% (inactive)
28 | COc1cc(-c2nn(-c3cccc(NC(=O)c4ccc(Cl)c(C(F)(F)F)c4)c3)cc2-c2ccncc2)ccc1Cl | 37.6% (inactive)
29 | COc1cc(-c2nc(-c3nc4ccc(Cl)cc4[nH]3)cc3c2[nH]c2ccccc23)cc(OC)c1OC | 47.9% (inactive)
30 | Cc1c(C(N)=O)sc2c1c(=O)n(Cc1ccccc1)c1nnc(Nc3ccccc3)n21 | 100% (inactive)
31 | O=c1c2sc3ncccc3c2nnn1-c1ccccc1 | 90.6% (inactive)
32 | CCCCCCCC[C@@H](O)CC(=O)N[C@@H](CC(N)=O)C(=O)N[C@@H](CCC(N)=O)C(=O)N[C@@H](CC(=O)c1cc(C)cc(O)c1C(=O)c1c(O)cccc1O)CC(C)C | 29.9% (inactive)
33 | COc1cc(/C(C#N)=C/c2ccc3c(c2OC)OCO3)cc2c1OCO2 | 21.4% (inactive)
34 | COc1ccc(Nc2[nH]n3c(=O)cc(C)nc3c2C(N)=O)c(OC)c1 | 92.7% (inactive)
35 | Fc1ccc(Nc2nc(NCCNc3ccnc4cc(Cl)ccc34)nc(N3CCOCC3)n2)cc1 | 55% (inactive)
36 | CN(C)c1oc(C2OC2c2ccccc2)nc1C#N (stereo not given) | 90.5% (inactive)

tested on: HCT-116 colon; test: as above; details: 10 µM unless noted

Row | SMILES | growth
37 | COc1ccc(-c2c(N)n[nH]c2-c2cc3c(c(OC)c2OC)OCO3)cc1 | 94.1% (inactive)
38 | COc1cc(-c2nn(-c3cccc(NC(=O)c4cccc(C(F)(F)F)c4)c3)cc2-c2ccncc2)ccc1Cl | 8.15% (active)
39 | Clc1ccc(-c2nc3ccccc3s2)cc1Cl | 99% (inactive)
40 | Fc1ccc(CNCCNc2ncnc3c2cnn3-c2ccccc2)cc1 | 99.9% (inactive)
41 | COc1ccc(-n2c(=O)sc3c(Cl)nc(C)nc32)c(OC)c1 | 64.7% (inactive)
42 | O=C(O)c1nc(-c2ccccc2)oc1N1CCOCC1 | 94.6% (inactive)
43 | Cn1c(=O)c2[nH]c(C3CC=CCC3)nc2n(C)c1=O (stereo not given) | 106% (inactive)
44 | COc1ccc(C2C=C(c3ccc(N)cc3)N=C3SC=CN32)cc1OC (stereo not given) | 107% (inactive)
45 | O=S(=O)(NCCNc1nccc(-c2c(-c3ccc(O)cc3)nc3sccn23)n1)c1cccc2ccccc12 | 108% (inactive)
46 | O=S(=O)(NCCNc1nccc(-c2c(-c3ccc(F)cc3)nc3sccn23)n1)c1ccc(F)cc1 | 60.4% (inactive)
47 | COc1ccc(/C=C2\CN(Cc3cn(CCNc4ccnc5cc(Cl)ccc45)nn3)C/C(=C\c3ccc(OC)c(OC)c3)C2=O)cc1OC | -85.3% (active)
48 | Cc1ccc(S(=O)(=O)c2nc(-c3ccccc3)oc2S(C)(=O)=O)cc1 | -61.8% (active)
49 | COc1ccc(C2=Nn3c(nnc3-n3nc(C)cc3C)SC2)cc1 | 5.57% (active)
50 | O=C(O)/C=C/C(=O)c1ccc(Cl)cc1 | 108% (inactive)
51 | Cc1ccc(S(=O)(=O)NCCNc2nccc(-c3c(-c4ccc(O)cc4)nc4sccn34)n2)cc1 | 100% (inactive)
52 | C=C1CCC[C@]2(C)CCC[C@H](C)[C@@H](OC(C)=O)[C@@H]3OC(=O)C(=C)[C@@H]3C[C@H]1O2 | 55.1% (inactive)
53 | Cc1cc(N)n(S(=O)(=O)c2oc(-c3ccccc3)nc2C#N)n1 | 75% (inactive)
54 | COc1ccc(-c2cc3c(OC)c(OC)c(OC)cc3oc2=O)cc1 | 21.7% (inactive)
55 | COc1ccc(OC)c(C2OC(c3ccc4ccccc4c3O)=NN2C(C)=O)c1 (stereo not given) | 55.5% (inactive)
56 | Cc1ccc(NS(=O)(=O)c2cc(C)ccc2C)cc1 | 17.6% (inactive)

Row | SMILES | growth
57 | COc1cc(-c2nn(-c3cccc(NC(=O)c4ccccc4)c3)cc2-c2ccncc2)ccc1Cl | 8.58% (active)
58 | O=C(Nc1cccc(-n2cc(-c3ccncc3)c(-c3ccc(Cl)c(O)c3)n2)c1)Nc1ccc(Cl)c(Cl)c1 | 11.1% (inactive)
59 | O=S(=O)(NCCNc1nccc(-c2c(-c3cccc(O)c3)nc3sccn23)n1)c1ccc(F)cc1 | 45.9% (inactive)
60 | O=C(Nc1ccc2c(c1)OCCO2)C(=O)c1c[nH]c2ccccc12 | 14.7% (inactive)
61 | CCCCCCCC/C=C/CCCCCCCC1=NC(C)(C)CN1C(C)(C)CO | -99.4% (active)
62 | COc1ccc(-n2c(=S)sc3c(Cl)nc(C)nc32)c(OC)c1 | 0.658% (active)
63 | CCOC(=O)c1cn2c3c(cc(C)cc3c1=O)C(=O)/C(=C/c1ccccc1)C2 | 86.4% (inactive)
64 | CN(C)CC(C(=O)c1ccccc1)c1ccccc1 (stereo not given) | -94.7% (active)
65 | NC(=O)CCCN1C/C(=C\c2ccccc2)C(=O)c2ccccc21 | 101% (inactive)
66 | COc1ccc(Nc2nn3c(C)cc(C)nc3c2C(=O)Nc2ccc(C)cc2)c(OC)c1 | 99% (inactive)
67 | COc1cc(-c2nn(-c3cccc(NC(=O)c4ccc(Cl)c(C(F)(F)F)c4)c3)cc2-c2ccncc2)ccc1Cl | 24% (inactive)
68 | COc1cc(-c2nc(-c3nc4ccc(Cl)cc4[nH]3)cc3c2[nH]c2ccccc23)cc(OC)c1OC | 58.7% (inactive)
69 | Cc1c(C(N)=O)sc2c1c(=O)n(Cc1ccccc1)c1nnc(Nc3ccccc3)n21 | 94.2% (inactive)
70 | O=c1c2sc3ncccc3c2nnn1-c1ccccc1 | 113% (inactive)
71 | CCCCCCCC[C@@H](O)CC(=O)N[C@@H](CC(N)=O)C(=O)N[C@@H](CCC(N)=O)C(=O)N[C@@H](CC(=O)c1cc(C)cc(O)c1C(=O)c1c(O)cccc1O)CC(C)C | -9.35% (active)
72 | COc1cc(/C(C#N)=C/c2ccc3c(c2OC)OCO3)cc2c1OCO2 | 16.7% (inactive)
73 | COc1ccc(Nc2[nH]n3c(=O)cc(C)nc3c2C(N)=O)c(OC)c1 | 97.8% (inactive)
74 | Fc1ccc(Nc2nc(NCCNc3ccnc4cc(Cl)ccc34)nc(N3CCOCC3)n2)cc1 | 37.3% (inactive)
75 | CN(C)c1oc(C2OC2c2ccccc2)nc1C#N (stereo not given) | 90.2% (inactive)
